Assay outcomes (PubChem)
This is a sample that favours compounds with a hit; in the whole collection about 21% have one here.
Pf growth 48h: Primary qHTS for delayed death inhibitors of the malarial parasite plastid, 48 hour incubation. hit rate 5.9% among 310,000. Potency, µM (top dose mostly 28.7 µM), inactives show top-dose activity change, negative = inhibition, most hits filed as inhibitors. P. falciparum luciferase growth in erythrocytes, 48 h; note: potency is the fitted concentration of half-maximal effect; % is set by controls: 0 for no effect and ±100 for the full control effect
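Growth was read as firefly luciferase luminescence after a 48 h, 37 C, 5% CO2 exposure of compounds to reporter-bearing P. falciparum cultures (0.1% parasitemia, 2% hematocrit final) in Albumax-supplemented RPMI 1640.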
Cycloheximide cs: Cycloheximide Counterscreen for Small Molecule Inhibitors of Shiga Toxin. cell reporter, cycloheximide protein synthesis inhibition counterscreen. max response, %. hit rate 12% among 300,000; in the data active = max response mostly above about 13%, no sharp cut-off; inactive = mostly below about 14%; note: read at 38.3 µM for the half of the compounds with a filed dose; 0% is about no effect
Pf growth 96h: Primary qHTS for delayed death inhibitors of the malarial parasite plastid, 96 hour incubation; P. falciparum luciferase reporter growth, 96 h; Potency, µM (highest dose often 28.7 µM), without a hit: at the highest dose activity change, negative = inhibition, most hits filed as inhibitors; hit rate 6.9% among 320,000; AID 504834, 2011; note: potency is the fitted concentration of half-maximal effect; % is set by controls: 0 for no effect and ±100 for the full control effect
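Infected RBCs, 2% Hct / 0.05% parasitemia final; luciferase-reporter P. falciparum; cpd 96 h, 37 C, 5% CO2; luciferase detection reagent; luminescence.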
Shiga toxin inh: A qHTS for Small Molecule Inhibitors of Shiga Toxin. hit rate 9.2% among 290,000. inhibition, % at 38.7 µM. Vero cells, Shiga toxin protein synthesis inhibition reporter; in the data active = inhibition mostly above about 28%, no sharp cut-off; inactive = mostly below about 43%; note: 0% is about no effect
NS1 function inh: qHTS Assay for Inhibitors of Influenza NS1 Protein Function; Potency, µM (highest dose often 46.1 µM), inactives show at the highest dose activity, positive = more growth; hit rate 0.4% among 270,000; AID 2326, 2010; calls by dose curve; note: potency is the fitted concentration of half-maximal effect; actives are rising curves; nearly all actives have a fitted effect of over 50% in size
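Recovery from NS1-induced slow growth read by OD600 in budding yeast switched to galactose assay medium (pH 6.0, -URA) at 1:100 dilution. Compound 23 nl per well; the matching strain lacking NS1 serves as control.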
Sm TGR block: qHTS Assay for the Inhibitors of Schistosoma Mansoni Peroxiredoxins; Schistosoma mansoni thioredoxin glutathione reductase (TGR), Q962Y6; hit rate 3% among 360,000; AID 485364, 2010; Potency, µM (titrated, usually from 114 µM), without a hit: at the top dose activity change, negative = inhibition, actives largely listed as inhibitors; purified TGR, DTNB reduction, TNB absorbance 405 nm; note: potency is the fitted concentration of half-maximal effect; % is set by controls: 0 for no effect and ±100 for the full control effect; nearly all actives have a fitted effect of over 60% in size
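TGR 20 nM + NADPH 100 uM (dispensed conc.), cpd preinc 15 min RT; start with NADPH (500 uM addition) then DTNB (15 mM addition). Kinetic TNB absorbance, 405 nm filter. Four-parameter Hill fit across titration.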
An asterisk follows results filed as active; u = inconclusive; x = not tested or not shown. Unless noted, calls come from the whole dose curve; as a rule, active = well fitted curve in the direction sought with a large enough effect; inconclusive = small, poorly fitted or top-dose-only effect, or another doubt; inactive = no such curve, though single readings can be large; an effect the other way counts as inactive or inconclusive.

SMILES	Pf growth 48h	Cycloheximide cs	Pf growth 96h	Shiga toxin inh	NS1 function inh	Sm TGR block
CC(C)(Cc1c[nH]c2ccccc12)NCC(O)COc1ccccc1C#N (centres undefined)	16.9µM*	-6.0	7.57µM*	-7.2	x	x
NC(=O)CCCSc1nc2ccccc2[nH]1	2.5%	-1.2	15.7%	-16.8	x	-16.4%
COCCn1c(C)cc(O)c(C(c2cccc(F)c2)N2CCN(c3ccccc3)CC2)c1=O (centres undefined)	x	x	x	x	x	7.94µM*
CCOC(=O)CSc1nc(C)c2ccc(C)cc2n1	27.4%	12.0*	u	43.8	2.0%	-32.2%
O=C(c1cccc([N+](=O)[O-])c1)N1CCN(c2ccccn2)CC1	23.7%	-0.5	19.2%	-7.8	u	0.0%
O=C(NCc1ccccc1)c1sc(=S)n2c1[nH]c(=O)c1ccccc12	7.3%	-2.3	13.1µM*	-11.6	-36.9%	-0.3%
N/C(=N\OC(=O)N1CCOCC1)c1ccc(Br)cc1	u	53.1*	42.9%	62.2	4.9%	8.7%
CCOC(=O)C1CCCN(C(=O)c2ccccc2NC(=O)c2nsc3ccccc23)C1 (centres undefined)	x	x	x	x	x	2.5%
O=[N+]([O-])c1nn(-c2ccccc2)n(O)c1=NC1CCN(Cc2ccccc2)CC1	u	-2.1	u	8.5	2.6%	x
COc1ccc(CCNC(=S)NCc2ccc(Cl)c(Cl)c2)cc1OC	u	-3.0	25.1%	-10.7	-0.2%	0.7%
COc1ccc2nc(NC(=O)CSc3nc4ccccc4o3)sc2c1	49.6%	40.1*	u	133.8*	u	-7.5%
C[C@H](NC(=O)c1nc[nH]c1C(=O)N[C@@H](C)c1ccccc1)c1ccccc1	u	x	u	x	x	-12.1%
O=c1[nH]n(-c2ccc(Cl)cc2)c(=O)c(Cl)c1Cl	-1.5%	11.2	32.5%	-8.5	-10.9%	7.08µM*
CC1CC(C)CN(CCCNC(=O)c2c(O)nc3ccccn3c2=O)C1 (centres undefined)	4.15µM*	x	u	x	x	-1.4%
COc1ccccc1-n1c(CNC(=O)c2ccco2)n[nH]c1=S	-2.3%	-3.6	45.8%	-1.3	4.4%	0.8%
Cc1ccc(S(=O)(=O)c2cc(N3CCOCC3)nc(-c3ccccc3)n2)cc1	u	-1.3	8.28µM*	-5.8	-7.0%	3.7%
Cc1ccc(N2C(=O)c3ccccc3C2Nc2cccnc2)nc1 (centres undefined)	22.7%	35.9*	-0.6%	46.1	1.3%	3.3%
Cc1ccccc1NC(=O)Cc1nc(COC(=O)c2cc(Cl)ccc2O)cs1	-3.8%	-4.2	-1.2%	-14.6	18.8%	2.8%
CC(=O)NCCC1CCN(C(=O)C2CCC(=O)N(C3CCCC3)C2)CC1 (centres undefined)	8.2%	18.1	u	-4.6	9.9%	-10.6%
Cc1cccc(C(=O)Nc2ccc(OCc3cc(=O)n4ccc(C)cc4n3)cc2)c1	x	x	x	x	x	-6.1%
COc1ccc(Br)cc1/C=N/Nc1ccccn1	10.2%	3.4	u	11.5	-1.5%	7.9%
COc1ccccc1/C=N/NC(=O)c1c(-c2ccccc2)noc1C	-14.8%	-7.2	2.08µM*	-7.2	3.2%	4.5%
COC(=O)c1cc(-c2ccc(S(=O)(=O)N3CCCC3)cc2)c(C(F)(F)F)s1	u	-0.5	u	-7.8	5.6%	-5.2%
COc1ccc(-n2ccn3c(CCC(=O)N4CCN(c5cccc(C)c5C)CC4)nnc3c2=O)cc1	u	10.6	u	14.2	5.2%	-1.2%
COc1cc(O)c2c(=O)c3c(OC)c(O)ccc3oc2c1	105.8%	37.0*	60.2%	56.3*	1.6%	-0.9%
SMILES	Pf growth 48h	Cycloheximide cs	Pf growth 96h	Shiga toxin inh	NS1 function inh	Sm TGR block
O=C(Cn1cc(C(=O)C2CC2)c2ccccc21)NCc1ccc2c(c1)OCO2	5.2%	1.3	3.1%	-9.6	-11.9%	-22.3%
O=C(Nc1cccs1)Nc1cccnc1Cl	14.0%	60.4*	311.4%	58.9*	-2.6%	-19.3%
O=C1[C@H]2[C@@H](c3ccc(F)cc3)N3C(=O)N(c4cccc(F)c4)C(=O)[C@@]3(Cc3ccccc3)[C@H]2C(=O)N1C1CCCCC1	u	x	u	x	x	13.3%
CCN(CC)S(=O)(=O)c1cc(NC(=O)C2Cc3ccccc3C(=O)O2)ccc1C (centres undefined)	-5.9%	26.5*	51.5%	56.1*	-10.6%	0.2%
COc1ccc(/C=C/C(=O)OC2CCCN(C)C2)cc1 (centres undefined)	16.8%	25.7*	u	47.8*	7.3%	-3.9%
N#Cc1ccc(CN2CCN(C(=O)c3cn(Cc4ccccc4)nc3-c3cccnc3)CC2)cc1	-24.2%	x	u	x	x	-34.2%
O=C(CN1CSCC1=O)N1CCN(S(=O)(=O)c2cc(C(F)(F)F)ccc2Cl)CC1	u	x	2.9%	x	x	1.2%
CCN(CC)S(=O)(=O)c1cccc(C(=O)NNC(=O)C2=NN(c3ccccc3)C(=O)CC2)c1	3.1%	-3.3	5.4%	-3.7	-1.1%	-1.2%
CC(C)CCN1C(N(C)C)=NC[C@@H]1C	-23.2%	x	-11.9%	x	x	3.2%
CN(c1ccccc1)S(=O)(=O)c1cccc(NC(=O)c2cc3ccccc3oc2=O)c1	12.1%	60.8*	u	66.1*	14.4%	-2.4%
CN(C(=S)Nc1ccccc1F)C1(c2ccccc2Cl)CCCCC1=O (centres undefined)	10.4µM*	-1.7	u	-10.4	6.0%	-6.4%
CCC(=O)N1N=C(c2c(-c3ccccc3)c3cc(Cl)ccc3[nH]c2=O)CC1c1ccco1 (centres undefined)	10.4µM*	8.3	u	89.5	15.7%	-21.4%
CC(C)(C)OC(=O)N1CCC(c2c(C(=O)NCC3CCN(C4CCCC4)C3)cnn2-c2cccc(Cl)c2)CC1 (centres undefined)	u	-7.9	-4.8%	-8.1	13.7%	-29.1%
COc1cc2c(cc1OC)C(C1C(=O)CC(C)CC1=O)N(C(=O)CCl)CC2 (centres undefined)	12.0%	-2.7	2.4%	-8.2	4.7%	u
CC(=O)c1c(C)[nH]c(C(=O)COC(=O)c2cccnc2Cl)c1C	-8.9%	x	-22.8%	x	x	2.6%
Cc1c2cnn(CC(=O)N3CCC4(CC3)OCCO4)c(=O)c2c(C)n1Cc1ccccc1F	2.8%	-3.0	0.0104µM*	-5.3	16.8%	0.9%
N#C/C(=C\c1ccc[nH]1)C(=O)c1ccccc1	2.5%	33.2*	7.8%	99.2*	-3.0%	4.6%
CN(C)c1ccc(N/C=C/C(=O)c2ccc(F)cc2)cc1	u	64.5*	x	63.1*	5.4%	0.0%
Cc1ccc(NC(=O)N2CCC(NC(=O)c3ccccc3C)CC2)cc1	-18.2%	-1.3	27.2%	22.4	-3.2%	-1.0%
COC(=O)c1ccccc1NC(=O)N1CSC[C@H]1C(=O)OC	18.5%	-0.6	-7.3%	-17.0	-34.5%	28.2µM*
COc1ccc(-n2ncc(C(=O)Nc3ccc(C)cc3Cl)c2C2CCN(C(=O)OC(C)(C)C)CC2)cc1	x	x	x	x	x	2.2%
COc1ccccc1NS(=O)(=O)c1cc(C(=O)N2CCCC2)ccc1F	3.29µM*	x	u	x	x	1.5%
O=C(Nc1ccccc1Cl)c1csc(-c2cccnc2)n1	173.9%	29.2*	118.6%	40.6*	-2.3%	10.4%
O=C1c2cccc3c(N4CCCCC4)ccc(c23)C(=O)N1c1ccc(O)cc1	-19.5%	18.4*	23.6%	49.5	x	6.5%
